From PubChem
These entries were drawn from the full list.
aSyn 5UTR act: Activators via SNCA 5'UTR binding, MLPCN. actives 7.1% (n = 300,000). alpha-synuclein 5'UTR reporter, activators screen. activity score, % (tested at 7.5 µM), hits read low; in the data active = activity score below about -60%
Large screens that a line does not name were inactive.

c1ccc(CCCc2nc(-c3ccccn3)no2)cc1	aSyn 5UTR act -70.0
Cc1csc(=N)n1-c1ccc(Cl)cc1	aSyn 5UTR act -144
N/C(=N\OC(=O)c1ccc(Cl)cc1)c1cccnc1	aSyn 5UTR act -187
Cc1ccc(Nc2cc(C)nc(-c3ccccc3)n2)cc1	aSyn 5UTR act -124
CC(=O)c1sc(NC(=O)c2ccc(C(C)(C)C)cc2)nc1C	aSyn 5UTR act -107
O=C(Cc1ccccc1)N/N=C/c1ccccc1OCc1ccc(Cl)cc1	aSyn 5UTR act -95.2
O=C(Nc1ccc(Cl)cc1)N1CC=CCC1	aSyn 5UTR act -134
Cc1cc2[nH]c3ccccc3c2c(C)n1	aSyn 5UTR act -85.1
CN(C)c1ccc(-c2nnc(-c3ccc(S(=O)(=O)C(F)F)cc3)o2)cc1	aSyn 5UTR act -63
O=C(COn1nnc2ccccc21)NCC1CCCCC1	aSyn 5UTR act -78
Cc1cc(C)c2c(N)c(C(=O)Nc3ccccc3Br)sc2n1	aSyn 5UTR act -133
CC(O)CNCCCCOc1ccc(OCc2ccccc2)cc1 (stereo not given)	aSyn 5UTR act -93
Cc1nonc1C1CCCN1C(=O)c1cc(COc2ccc(F)cc2F)on1 (stereo not given)	aSyn 5UTR act -125.7
COc1cccc(NC(=O)N2CCCCCC2)c1	aSyn 5UTR act -88
CCCc1c(C(=O)N/N=C/C(C)=C/c2ccccc2)nnn1-c1nonc1N	aSyn 5UTR act -67.3
COc1ccc(C(=O)c2oc3ccc(OC)cc3c2N)cc1	aSyn 5UTR act -167
CCOC(=O)/C=C/c1cnn(-c2ccccc2)c1	aSyn 5UTR act -113.4
COc1ccc(-n2ncc3c(NCc4cccs4)ncnc32)cc1	aSyn 5UTR act -171
COc1ccc(C(=O)Nc2nc3ccccc3s2)c(OC)c1	none
COc1ccc(NC(=O)c2cnn(-c3ccccc3)c2C)cc1OC	aSyn 5UTR act -152.8
C/C(=N\Nc1nccnc1Cl)c1ccc(F)cc1	aSyn 5UTR act -104
COc1ccc(N2C(=O)c3ccccc3NC2c2ccc(OC)c(COc3ccccn3)c2)cc1 (stereo not given)	aSyn 5UTR act -77
Cc1snc2sc(C(=O)c3ccc(F)cc3)c(N)c12	aSyn 5UTR act -95.7
COc1ccc(Br)cc1/C=N/Nc1cccc(C(=O)O)c1	aSyn 5UTR act -76.0
O=C(CSc1nnc(-c2ccccn2)o1)Nc1ccccc1	aSyn 5UTR act -70.8
O=C(N/N=C/c1c(Cl)cccc1Cl)c1n[nH]c2c1CCCC2	aSyn 5UTR act -135.4
Cc1nc(Nc2nc3c(c(=O)[nH]2)CCC3)nc2ccccc12	none
O=C(NCCc1ccccc1)c1cnc2sccn2c1=O	aSyn 5UTR act -90
c1ccc(NCc2nc(-c3ccccc3)no2)cc1	aSyn 5UTR act -133
Cc1ccc(C(=O)Nc2ccc3c(c2)OCCO3)cc1	none
c1ccc(-c2cc3c(ccc4nonc43)nn2)cc1	aSyn 5UTR act -96.4
CC(=O)Nc1nc(NC(=O)/C=C/c2ccccc2)n(-c2ccccc2)n1	none
Cc1csc(SCC(=O)c2c(N)n(C)c(=O)n(C)c2=O)n1	aSyn 5UTR act -118.0
CNC(=O)c1c(Cl)cnn1-c1ccc(C)cc1	aSyn 5UTR act -151
Cc1sc2ncn(/N=C/c3ccco3)c(=O)c2c1C	aSyn 5UTR act -67
CC(CC(=O)Nc1ccc2c(c1)OCCO2)c1ccccc1 (stereo not given)	aSyn 5UTR act -161
CCOC(=O)CCSc1nc(C)c2cc(OC)ccc2n1	aSyn 5UTR act -123
O=C(NC1=NCCS1)c1cc(-c2ccc(-c3ccccc3)cc2)nc2ccccc12	aSyn 5UTR act -88
CCCC(=O)N1CCN(c2nc3ccccc3s2)CC1	aSyn 5UTR act -104
Cc1ccc(C(=O)COC(=O)c2ccc(O)cc2)cc1	aSyn 5UTR act -182.3
NCCCn1c(C(=O)c2ccc(Cl)cc2)c2ccc([N+](=O)[O-])cc2[n+]1[O-]	none
Cc1ccccc1-n1ncc2c(SCC(=O)NCc3cccs3)ncnc21	aSyn 5UTR act -114
CCCCN1CN=C(Nc2nc3ccccc3o2)NC1	aSyn 5UTR act -136
Cc1ccc(C(=O)NC(=S)NCC2CCCO2)cc1 (stereo not given)	aSyn 5UTR act -147
CCOC(=O)c1c(NC2=NS(=O)(=O)c3ccccc32)sc2c1CCCCC2	aSyn 5UTR act -63.2
COc1ccc(NC(C)=O)cc1S(=O)(=O)Nc1ccccc1C(=O)NCCc1ccccc1	aSyn 5UTR act -128
Cc1cc(O)ccc1Nc1nc(-c2cccnc2)cs1	aSyn 5UTR act -281.0
CC(C)OC(=O)CNc1n[nH]c(=S)[nH]c1=O	aSyn 5UTR act -131
Cc1c(NC(=O)c2ccc3nsnc3c2)cccc1[N+](=O)[O-]	aSyn 5UTR act -68.2
Cc1nc(-c2ccccc2)nc2[nH]ccc(=O)c12	aSyn 5UTR act -101
Cc1nc(NC(=O)c2ccccc2)sc1Cc1ccc2c(c1)OCO2	aSyn 5UTR act -69
O=C(O)c1ccc(Cn2nnc3sc4c(c3c2=O)CCCC4)cc1	aSyn 5UTR act -151.3
COc1ccc(/C(N)=N/OC(=O)CCc2ccccc2)cc1	aSyn 5UTR act -100
CCc1ccc(-c2ccc(SCC(=O)Nc3nnc(C)s3)nn2)cc1	aSyn 5UTR act -83
COc1ccc(NC(=O)Nc2ccc(C(C)C)cc2)cc1	aSyn 5UTR act -75
COc1ccc(C(=O)Nc2cc(C)c(NC(=O)c3ccccn3)cn2)cc1	aSyn 5UTR act -78
O=C(NNC(=O)c1cccnc1SCc1cccc([N+](=O)[O-])c1)c1ccccn1	none
CCOc1ccc(-c2ccc(SCc3ccccn3)nn2)cc1	aSyn 5UTR act -132
N#Cc1cn(-c2ccccc2)nc1-c1ccco1	aSyn 5UTR act -147
CC1=NN(c2ccc(C)cc2)C(=O)/C1=C\c1ccc(Br)s1	aSyn 5UTR act -66
CCc1ccc(-c2nc(CCl)cs2)cc1	aSyn 5UTR act -122.6
c1ccc(CNc2ncnc3c2ncn3C2CCCCO2)cc1 (stereo not given)	aSyn 5UTR act -104
O=C(Oc1c(-c2ccccc2)c(=O)n2c3c(cccc13)CC2)c1cccc([N+](=O)[O-])c1	none
Cc1ccc(-n2nc3c(=O)n(CCCC(=O)NCc4ccc(Cl)cc4)nc(C)c3c2C)cc1	none
Cc1ccc(Oc2ncc(CN3CCOCC3)s2)cc1	aSyn 5UTR act -78.4
N#Cc1cn(-c2ccccc2)nc1C(=O)c1ccccc1	aSyn 5UTR act -192
COc1ccc(NC(=O)c2ccccc2O)c(OC)c1	aSyn 5UTR act -205
Cc1cccc(NC(=S)N/C(=N/S(=O)(=O)c2ccccc2)c2ccccc2)c1	aSyn 5UTR act -103.4
Cc1cc2nc(N3CCN(C(=O)c4cccs4)CC3)sc2cc1C	aSyn 5UTR act -130
CN(C)C(=O)c1ccc(COc2ccccc2Br)o1	aSyn 5UTR act -165.5
C=CCSc1nc2ccccc2n1C(=O)/C=C/c1ccc(OC)c(OC)c1	aSyn 5UTR act -219
c1ccc(Oc2ccc(-c3ccn[nH]3)cc2)cc1	aSyn 5UTR act -79
Nc1n[nH]c(N)c1N=Nc1cccc(C(F)(F)F)c1	aSyn 5UTR act -65.4
N#Cc1c(NC(=O)c2cnccn2)sc2c1CCCC2	aSyn 5UTR act -127.8
CSc1ccccc1NC(=O)Nc1ccc(Cl)cc1	aSyn 5UTR act -190
COc1cccc(C(=O)Oc2c(Br)cc(Br)cc2/C=N/NC(=O)c2cc(C)[nH]n2)c1	none
N/C(=N\OC(=O)c1ccc2ccccc2c1)c1ccccn1	none
O=C(CSc1cccc[n+]1[O-])c1cc(Cl)ccc1Cl	aSyn 5UTR act -87.4
O=C(CNC(=O)c1sc2ccccc2c1Cl)NC1CC1	aSyn 5UTR act -118.3
Oc1c(N=NC(=S)Nc2ccccc2F)c2ccccc2n1Cc1ccccc1Cl	none
CCCN1CCC(=O)N(CCSc2ccc(C)cc2)CC1	aSyn 5UTR act -79
